The list is a sample of the results.
aSyn 5UTR act – Activators working through SNCA 5'UTR binding (MLPCN) | alpha-synuclein 5'UTR reporter, activators screen | activity score, % (tested at 7.5 µM), hits read low | 300,000 compounds, 7.1% hits | AID 1814; in the data active = activity score below about -60%
Hits are given with their value; – = inactive.

SMILES	aSyn 5UTR act
CC1(CC(=O)N/N=C/c2ccc(OCc3ccc(Cl)cc3Cl)cc2)OCCCO1	-106.1
COc1ccc2c(=O)c(-c3ccc(OC)c(OC)c3)coc2c1	-97.2
O=C1C=C(c2cccs2)C[C@H](c2ccccc2)[C@H]1n1nnc([N+](=O)[O-])n1	–
COc1cc(/C=C2\SC(N)=NC2=O)cc(OC)c1	-63.9
CCOc1ccc(N/C(C)=C/C(=O)c2ccc(C)o2)cc1	-78.6
CNc1ccccc1C(=O)OCC(=O)c1ccc(F)cc1	-70
O=c1c(-c2nc3ccccc3s2)cccn1Cc1ccc(Cl)cc1	-111
CN(C)C(/C=C/Nc1ccc(F)cc1)=C(C#N)C#N	-63
Cc1cc(C(=O)N/N=C/c2ccccc2)c(C)o1	-70
COc1ccccc1NC(=S)NNC(=O)c1ccc(O)cc1	-106
O=C(COc1ccccc1)Nc1cccc(-c2cn3cccnc3n2)c1	-83.9
Cc1ccc(/C=N/NC(=O)c2ccc3c(c2)OCCO3)s1	-117.5
Cc1cccc(-c2cc3nc4c(c(NCc5ccco5)n3n2)CCCC4)c1	-93
COc1ccc(OC)c(-c2cc(C(=O)Nc3c(C)nn(Cc4ccccc4)c3C)no2)c1	–
COc1cc2cc(-c3ccc(OC)c(OC)c3C)nc(N)c2cc1OC	–
COc1ccc(-c2nnn(Cc3ccccc3F)n2)cc1	-206.7
Cn1c2ccccc2c(=O)c2cc(C#Cc3ccsc3)ccc21	-187.3
CCCc1ccc(OCc2ccc(C(=O)O)o2)c(OC)c1	-94.1
CNC(=O)c1ccsc1NC(=O)c1ccc2c(c1)CCCC2	-214
O=C(NCCc1c[nH]c2ccccc12)c1ccc(Cl)cc1	-221
O=C(Nc1cnc2ccccc2c1)N1CCCCC1	-73.7
C/C(CC(=O)NC1CCCCC1)=N\NC(=O)c1ccccn1	-132
O=C(c1ccc([N+](=O)[O-])cc1)n1nc(-c2ccccc2)nc1NCc1ccccc1	-67
COc1ccc(C(=O)NCCOc2ccccc2Cl)c(OC)c1OC	-154
COc1cnn(-c2ccc(C)cc2)c(=O)c1SCc1ccccc1	-77
SMILES	aSyn 5UTR act
COc1ccc(CCN2CC(C(=O)NCCc3ccccc3)CC2=O)cc1OC (centres undefined)	-97.3
N#Cc1cc2c(nc1SCC(=O)Nc1sc3c(c1C#N)CCC3)CCCC2	-240
CCOC(=O)c1sc(-c2ccccn2)nc1C	-125.5
COc1ccc(CCNC(=O)c2cccn2C)cc1	-89
O=C(Nc1ccccc1F)c1ccc2ncsc2c1	-175.4
Cc1ccc(OCC(=O)N/N=C\c2cn(Cc3ccccc3)c3ccccc23)cc1C	–
Cc1ccc(OCCCCCN2CCOCC2)c(Cl)c1	-74
O=C(N/N=C/c1c[nH]c2ccccc12)c1cc(-c2ccc(-c3ccccc3)cc2)n[nH]1	-146
Nc1c(-c2ccccc2)cnn1-c1cccc(Cl)c1	-144.4
COc1ccccc1NC(CC(=O)c1ccccc1)C(=O)OCC(=O)c1ccc(C)cc1 (centres undefined)	-190
COc1ccccc1NC(=S)N/N=C/c1ccc(O)cc1	-156.8
CCCCOc1ccc(/C(N)=N/O)cc1	-73
Cc1oc2cc(O)ccc2c(=O)c1-c1cnn(-c2ccccc2)c1	-76.9
CC(=Nc1ccc(C)c(C)c1)C1=C(O)CSC1=O	-122
NS(=O)(=O)c1cccc(NC(=S)NC(=O)C23CC4CC(CC(C4)C2)C3)c1	-62
Brc1ccc(Cn2c(-c3cncs3)nc3ccccc32)cc1	-111.7
Cc1cc(C)c(OCC(=O)Nc2ccc3c(c2)OCO3)cc1C	-112
C=CCc1ccc(OCc2ccc(C(=O)O)o2)c(OC)c1	-120.7
COC(=O)/C(=C\C(=O)c1ccccc1)Nc1cccc(C(F)(F)F)c1	-184.9
Cc1cc(/C=C2/C(=O)N(C)C(=S)N2C)ccc1N1CCCC1	-212
O=C(Cc1ccccc1)Nc1ccc(N2CCCCC2)cc1	-67
CC(=O)c1c(C)[nH]c(C(=O)NCCC2=CCCCC2)c1C	-156
Cc1ccc(N/N=C(\C#N)C(=N)N2CCOCC2)cc1	-141
CN=C1S/C(=C\c2ccc(O)c(OC)c2)C(=O)N1C	-110
O=C1NC(c2ccc(Br)cc2)Nc2sc3c(c21)CCC3 (centres undefined)	-96
SMILES	aSyn 5UTR act
Oc1oc(-c2ccccc2)nc1/C=N/c1nccs1	-86
COc1ccc2cc(-c3ccccc3)c(=O)oc2c1	-71.7
CN(C)c1ccc(/C=C2\CCCc3c2nc2ccccc2c3C(=O)O)cc1	-121
CC(C)c1ccc(NC(=S)N2CCCC2)cc1	-86
S=C(NCCc1cccc(Cl)c1)NC1CCCCC1	-118
COc1ccc(-c2c(C)nn(-c3ccccc3)c2N)cc1	-110
CCCCSc1nnc(-c2c[nH]c3ccccc23)n1C	-135
Cc1cccc(NC(=O)c2cc3cc([N+](=O)[O-])ccc3s2)n1	-85
CC(C)Oc1ccc(CSc2ncn[nH]2)cc1	-83.8
COCC(=O)Nc1ccc(OCc2ccccc2)cc1	-78.6
CC(=O)Nc1ccc(NC(=O)c2ccccc2F)cc1	-81
Cc1ccc(N2CCN(C(=O)c3cn(CC4CCCCC4)nn3)C(C)C2)cc1 (centres undefined)	-153.6
CC(=O)Nc1ccc(S(=O)(=O)N(Cc2cc3ccc(C)cc3[nH]c2=O)CC2CCCO2)cc1 (centres undefined)	–
CCc1ccc(-c2nc(CSCC(=O)NC3CC3)c(C)o2)cc1	–
O=C(Nc1ccc([N+](=O)[O-])cc1)C(=O)Nc1cccc(C(=O)O)c1	–
COC(=O)c1c(NC(=O)/C=C/C(=O)O)sc(C)c1-c1ccc(C(C)C)cc1	-68
COc1cccc2c(=O)c(C(=O)NCc3cccs3)c[nH]c12	-139
O=C(/C=C/c1ccco1)Nc1cccc(NC(=O)/C=C/c2ccco2)n1	-193
CC(C)C(=O)NCCc1nc(-c2ccc(Cl)cc2)no1	-99
COc1ccccc1NC(=O)c1cc2ccccc2o/c1=N\O	-129
CC(=O)c1cccc(NC(=O)Nc2nc(C)cc(C)n2)c1	-85.3
CSc1ccccc1NC(=O)c1ccc(Br)o1	-78.3
O=C(NCc1cccnc1)Nc1ccc2c(c1)OCO2	-63.2
CN(C)c1ccc(/C=C2/SC(=O)N(CCN=C3NS(=O)(=O)c4ccccc43)C2=O)cc1	-66
CCCOC(=O)c1ccc(NC(=O)c2cnccn2)cc1	-104.0
SMILES	aSyn 5UTR act
O=C(Nc1ccccc1)Nc1ccc2ccccc2c1	-141.1
C=CCNc1ncnc2c1[nH]c1ccc(C)cc12	-184
Cn1c(-c2ccc(CN3CCCCC3)o2)nc2ccccc21	-89.3
O=C(/C=C/c1ccc(OC2CSC2)cc1)c1ccccc1	-152.7
COc1ccc2oc(=O)c(C(=O)NC3CCCCCC3)cc2c1	-174
C=C1C(=O)O[C@@H]2C[C@@H](C)[C@@H]3C=CC(=O)[C@@]3(C)[C@@H](OC(C)=O)[C@H]12	–
CCOc1ccccc1CNC(=O)c1cc2oc3ccccc3c2n1C	–
O=C(CN1C(=O)S/C(=C\c2ccc(O)cc2)C1=O)c1ccccc1	-157
CCOc1cnc(-c2ccc(OC)cc2)o1	-106.0
O=C(N/N=C/C(Br)=C/c1ccccc1)c1ccccc1F	-201.1
O=C(Cn1c(/C=C/c2ccccc2)nc2ccccc21)Nc1ccc(F)cc1	-71.5
O=C(/C=C/Nc1cccc([N+](=O)[O-])c1)c1ccco1	-283
CCCCN(CC)CCNC(=O)c1cc2c(=O)n(CC)c3ccccc3c2s1	-274
O=C(O)CCC(=O)Nc1cccc2cccnc12	-113.8
CC(C)COC(=S)Nc1ccccc1	-83
COc1ccc2cc(C#N)c(SCC(=O)NNC(=O)Cc3ccccc3)nc2c1	-78.1
O=C(Nc1ccc(F)cc1)c1ccccc1F	-135
Cn1nnnc1Sc1ncnc2scc(-c3ccc(F)cc3)c12	-88.9
Cc1ccc(C2=NN(S(C)(=O)=O)C(c3ccc4nccnc4c3)C2)cc1 (centres undefined)	-127.3
CC(=O)Oc1ccccc1C(=O)Nc1ccccc1	-93

Compound activity (PubChem BioAssay)
